In PubChem BioAssay (NCI):
Compounds without any hit were thinned out: in the full panel of roughly 83,000, 20% have a hit.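 Treatment: one concentration, 48 hours, 96-well format. Scoring: percent growth, with anything below 10 considered active.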 Values without a mark were called inactive. The source made the active and inactive calls.

Tests used:
Test in all cases: NCI-60 one-dose screen, 48 h (100 = growth as untreated, 0 = no growth, -100 = all killed)
Conditions in all cases: 10 µM unless noted
[1] = tested on: NCI-H23 lung
[2] = tested on: NCI-H226 lung
[3] = tested on: NCI-H322M lung
[4] = tested on: HOP-62 NSCLC
[5] = tested on: NCI-H460 lung
[6] = tested on: HOP-92 NSCLC
[7] = tested on: NCI-H522 lung
[8] = tested on: A549/ATCC NSCLC
[9] = tested on: 786-0 renal
[10] = tested on: COLO 205 colon
[11] = tested on: DU-145 prostate
[12] = tested on: K-562 leukemia
[13] = tested on: MALME-3M melanoma
[14] = tested on: MDA-MB-231 breast
[15] = tested on: RXF 393 renal
[16] = tested on: SF-268 CNS
[17] = tested on: SF-295 CNS
[18] = tested on: SF-539 CNS
[19] = tested on: UACC-257 melanoma
[20] = tested on: M14 melanoma

SMILES: COc1cc(C(C)=C(c2ccc(OCCN(C)C)cc2)c2ccc(OCCN(C)C)cc2)ccc1F
- growth [1]: 96.5%
- growth [2]: 92.9%
- growth [3]: 96.6%
- growth [4]: 97.2%
- growth [5]: 106%
- growth [6]: 73.4%
- growth [7]: 99.7%
- growth [8]: 113%
- growth [9]: 94.3%
- growth [10]: 104%
- growth [11]: 102%
- growth [12]: 93.3%
- growth [13]: 92.6%
- growth [14]: 102%
- growth [15]: 90.6%
- growth [16]: 98.5%
- growth [17]: 100%
- growth [18]: 101%
- growth [19]: 111%
- growth [20]: 110%

SMILES: C/C(=N\NC(=O)/C=C/CC(=O)O)c1nnn(-c2ccc([N+](=O)[O-])cc2)c1C
- growth [1]: 97.8%
- growth [2]: 96.9%
- growth [3]: 99.1%
- growth [4]: 104%
- growth [5]: 111%
- growth [6]: 74.3%
- growth [7]: 98.6%
- growth [8]: 102%
- growth [9]: 101%
- growth [10]: 108%
- growth [11]: 104%
- growth [12]: 103%
- growth [13]: 97.9%
- growth [14]: 104%
- growth [15]: 106%
- growth [16]: 96.9%
- growth [17]: 97%
- growth [18]: 100%
- growth [19]: 105%
- growth [20]: 103%

SMILES: CC1CCN(CC(=O)Nn2c(COc3ccccc3)nc3ccccc3c2=O)CC1
- growth [1]: 91.7%
- growth [2]: 84.6%
- growth [3]: 95.4%
- growth [4]: 91.9%
- growth [5]: 90.6%
- growth [6]: 96.2%
- growth [7]: 75.4%
- growth [8]: 90.9%
- growth [9]: 99%
- growth [10]: 84.1%
- growth [11]: 101%
- growth [12]: 32.2%
- growth [13]: 79.5%
- growth [14]: 78.4%
- growth [15]: 94.2%
- growth [16]: 99.4%
- growth [17]: 96.9%
- growth [18]: 88.6%
- growth [19]: 95.4%
- growth [20]: 78.9%

SMILES: Fc1cc(F)cc(NNC(=S)c2ccccc2)c1
- growth [1]: 23.1%
- growth [2]: 49.7%
- growth [3]: 73.4%
- growth [4]: 58.4%
- growth [5]: 21.9%
- growth [6]: -16.7% (active)
- growth [7]: 37%
- growth [8]: 31%
- growth [9]: 53.3%
- growth [10]: 108%
- growth [11]: 58%
- growth [12]: 29.4%
- growth [13]: 85.3%
- growth [14]: 66.5%
- growth [15]: -11% (active)
- growth [16]: 55%
- growth [17]: 52.5%
- growth [18]: 66.6%
- growth [19]: 73.8%
- growth [20]: 30.2%

SMILES: COC(=O)c1ccc(NC2=C(Cl)C(=O)c3nc(C)ccc3C2=O)cc1
- growth [1]: 54.8%
- growth [2]: 81.3%
- growth [3]: 101%
- growth [4]: 96.8%
- growth [5]: 92.3%
- growth [6]: 142%
- growth [7]: 59.6%
- growth [8]: 94.1%
- growth [9]: 85.7%
- growth [10]: 111%
- growth [11]: 68.5%
- growth [12]: 7.53% (active)
- growth [13]: 74.7%
- growth [14]: 91.9%
- growth [15]: 89.7%
- growth [16]: 72.9%
- growth [17]: 61.3%
- growth [18]: 72.6%
- growth [19]: 78.1%
- growth [20]: 59.9%

SMILES: CC(C)(C)Nc1nc2c(OCCc3ccccc3)cccn2c1-c1ccc([N+](=O)[O-])cc1
- growth [1]: 62.4%
- growth [2]: 70.5%
- growth [3]: 64.7%
- growth [4]: 78.1%
- growth [5]: 60.8%
- growth [6]: 54.7%
- growth [7]: 41.4%
- growth [8]: 53.5%
- growth [9]: 75.1%
- growth [10]: 49%
- growth [11]: 86.2%
- growth [12]: 39.7%
- growth [13]: 83.6%
- growth [14]: 80.9%
- growth [15]: 63.5%
- growth [16]: 71.2%
- growth [17]: 43.8%
- growth [18]: 76.5%
- growth [19]: 88.7%
- growth [20]: 60.5%

SMILES: CN1CC[C@@H]2[C@@]3(C)CC[C@H](O)C(C)(C)[C@@H]3CC[C@@]2(C)[C@]2(C)CC[C@@]3(CO)CCC(C)(C)C[C@@H]3C12 (stereo not given in full)
- growth [1]: 90.7%
- growth [2]: 94.4%
- growth [3]: 98.8%
- growth [4]: 101%
- growth [5]: 98.3%
- growth [6]: 66.8%
- growth [7]: 98%
- growth [8]: 86%
- growth [9]: 80.7%
- growth [10]: -2.47% (active)
- growth [11]: 103%
- growth [12]: 21.5%
- growth [13]: 84.3%
- growth [14]: 85%
- growth [15]: 77.2%
- growth [16]: 96.7%
- growth [17]: 104%
- growth [18]: 74.9%
- growth [19]: 49.1%
- growth [20]: 58.6%

SMILES: CSc1ccc(/C(=N/N=C(N)N)c2ccc(F)cc2)cc1
- growth [1]: -36.7% (active)
- growth [2]: 0.244% (active)
- growth [3]: 67.5%
- growth [4]: 36.1%
- growth [5]: 6.38% (active)
- growth [6]: 33.4%
- growth [7]: 8.51% (active)
- growth [8]: 16.4%
- growth [9]: 17.7%
- growth [10]: -42.2% (active)
- growth [11]: 20.9%
- growth [12]: 0.0764% (active)
- growth [13]: 90.4%
- growth [14]: 24.2%
- growth [15]: -4.77% (active)
- growth [16]: 36.3%
- growth [17]: 11.8%
- growth [18]: 10.4%
- growth [19]: 66.1%
- growth [20]: 3.79% (active)

SMILES: COc1ccccc1/C=C1\Oc2ccc(O)c(O)c2C1=O
- growth [1]: 93.2%
- growth [2]: 110%
- growth [3]: 102%
- growth [4]: 99.9%
- growth [5]: 101%
- growth [6]: 103%
- growth [7]: 89.1%
- growth [8]: 101%
- growth [9]: 94.1%
- growth [10]: 116%
- growth [11]: 98.4%
- growth [12]: 95.6%
- growth [13]: 102%
- growth [14]: 94.9%
- growth [15]: 90.2%
- growth [16]: 102%
- growth [17]: 112%
- growth [18]: 91.8%
- growth [19]: 101%
- growth [20]: 95.4%

SMILES: COc1ccc(-c2c3c(cn2Cc2cccc(OC)c2)-c2oncc2CCC3)cc1
- growth [1]: 105%
- growth [2]: 85%
- growth [3]: 103%
- growth [4]: 102%
- growth [5]: 98.9%
- growth [6]: 74.2%
- growth [7]: 96.3%
- growth [8]: 98.9%
- growth [9]: 103%
- growth [10]: 95.2%
- growth [11]: 101%
- growth [12]: 85.6%
- growth [13]: 95.6%
- growth [14]: 101%
- growth [15]: 111%
- growth [16]: 99.5%
- growth [17]: 97%
- growth [18]: 97.8%
- growth [19]: 96.6%
- growth [20]: 91.6%

SMILES: C#C[C@]1(O)CC[C@H]2[C@@H]3CC=C4c5sc(N6CCN(C)CC6)nc5CC[C@]4(C)[C@H]3CC[C@@]21C
- growth [1]: 57%
- growth [2]: 86.8%
- growth [3]: 77.4%
- growth [4]: 54.8%
- growth [5]: 49.2%
- growth [6]: 82.7%
- growth [7]: 28.1%
- growth [8]: 54.7%
- growth [9]: -39.2% (active)
- growth [10]: 66.5%
- growth [11]: 75.5%
- growth [12]: 0.102% (active)
- growth [13]: 56.9%
- growth [14]: 62%
- growth [15]: -22.1% (active)
- growth [16]: 52.4%
- growth [17]: -39.8% (active)
- growth [18]: 7.74% (active)
- growth [19]: 61.5%
- growth [20]: -73.4% (active)

SMILES: O=C(/C=C/c1cccc(F)c1)c1cccc(OCCCCOc2cccc(C(=O)/C=C/c3cccc(F)c3)c2)c1
- growth [1]: 102%
- growth [2]: 103%
- growth [3]: 102%
- growth [4]: 114%
- growth [5]: 100%
- growth [6]: 139%
- growth [7]: 93.4%
- growth [8]: 104%
- growth [9]: 106%
- growth [10]: 117%
- growth [11]: 107%
- growth [12]: 100%
- growth [13]: 101%
- growth [14]: 95.9%
- growth [15]: 107%
- growth [16]: 99.7%
- growth [17]: 105%
- growth [18]: 110%
- growth [19]: 105%
- growth [20]: 103%

SMILES: COc1cc(/C=C2/C(=O)Nc3ccc(Cl)cc32)ccc1OCc1ccc(Cl)cc1
- growth [1]: 81.2%
- growth [2]: 95.7%
- growth [3]: 89.3%
- growth [4]: 92.1%
- growth [5]: 70.5%
- growth [6]: 88.3%
- growth [7]: 87.9%
- growth [8]: 84.9%
- growth [9]: 100%
- growth [10]: 93.4%
- growth [11]: 89.5%
- growth [12]: 88.6%
- growth [13]: 82.3%
- growth [14]: 86.9%
- growth [15]: 93.4%
- growth [16]: 90.2%
- growth [17]: 97.7%
- growth [18]: 92.2%
- growth [19]: 102%
- growth [20]: 96.4%

SMILES: CC(=O)N1N=C(c2cc3ccccc3oc2=O)CC1c1cn(-c2ccccc2)nc1-c1ccc(C)cc1 (stereo not given)
- growth [1]: 100%
- growth [2]: 94.8%
- growth [3]: 101%
- growth [4]: 93%
- growth [5]: 104%
- growth [6]: 105%
- growth [7]: 97.4%
- growth [8]: 97.3%
- growth [9]: 103%
- growth [10]: 103%
- growth [11]: 103%
- growth [12]: 103%
- growth [13]: 92.3%
- growth [14]: 94.4%
- growth [15]: 98.8%
- growth [16]: 98.7%
- growth [17]: 100%
- growth [18]: 90.1%
- growth [19]: 99.4%
- growth [20]: 101%

SMILES: Brc1cccc(-c2cc(-c3ccc4c(c3)OC=CO4)[nH]n2)c1
- growth [1]: 58.2%
- growth [2]: 78%
- growth [3]: 49.8%
- growth [4]: 58.1%
- growth [5]: 15.1%
- growth [6]: 96.3%
- growth [7]: 29.4%
- growth [8]: 37.5%
- growth [9]: 70.4%
- growth [10]: 36.1%
- growth [11]: 54.8%
- growth [12]: 13.6%
- growth [13]: 25.6%
- growth [14]: 53.2%
- growth [15]: 60.2%
- growth [16]: 64.6%
- growth [17]: 38%
- growth [18]: 49.3%
- growth [19]: 67.5%
- growth [20]: 15.7%

SMILES: CCN(CC)CCOc1ccc(C(=C(C)Cc2ccc(OC)cc2)c2ccc(OCCN(CC)CC)cc2)cc1
- growth [1]: 82.6%
- growth [2]: 81.3%
- growth [3]: 81.5%
- growth [4]: 62.6%
- growth [5]: 38.4%
- growth [6]: 19.9%
- growth [7]: 76.8%
- growth [8]: 52.6%
- growth [9]: 60.5%
- growth [10]: -78.2% (active)
- growth [11]: 74.5%
- growth [12]: -4.16% (active)
- growth [13]: -75.5% (active)
- growth [14]: 55.4%
- growth [15]: 41.9%
- growth [16]: 70%
- growth [17]: 52.8%
- growth [18]: -45.9% (active)
- growth [19]: 62.6%
- growth [20]: -53.6% (active)
